Measurements taken from PubChem BioAssay.
For part of these data: Measured potencies and affinities stand elsewhere. Active and inactive are the calls of the source.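 Rule for the calls, unless noted: active = dose curve with midpoint inside tested range, moderate steepness, plateau gap beyond fit error, low compound glow and bead-link interference; inactive = the rest.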

What was measured:
[1] = biological target: Cell division control protein 42 homolog (Homo sapiens) (UniProt P60953); experiment: activated mutant Cdc42 GTP-binding inhibitors, dose response, biochemical, multiplex bead flow cytometry, Bodipy-FL-GTP (AID 1333;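 active = fitted half-maximal concentration within the tested dose range, moderate curve steepness, a statistically real signal drop, and little compound fluorescence or tag-binding interference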)
[2] = biological target: Cell division control protein 42 homolog (Homo sapiens) (UniProt P60953); experiment: wildtype Cdc42 GTP-binding inhibitors, dose response, biochemical, multiplex bead flow cytometry, Bodipy-FL-GTP (AID 1334;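 active = fitted half-maximal concentration within the tested range, moderate curve steepness, significant signal drop, and little compound fluorescence or bead-linkage interference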); conditions: bead-based flow cytometry, Bodipy-FL-GTP binding to GST-Cdc42; at 100 µM (top of the series) unless noted
[3] = biological target: GTPase HRas (Homo sapiens) (UniProt P01112); experiment: inhibitors of GTP binding to wildtype Ras, dose response, biochemical, multiplex bead flow cytometry (AID 1335;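 active = fitted half-maximal concentration within 10 nM to 100 µM, steepness 0.5 to 2, significant signal drop, low assay interference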); conditions: bead-based flow cytometry, Bodipy-GTP binding to GST-Ras; at 100 µM (top of the series) unless noted
[4] = test system: Ras-related protein Rab-7a (dog), GTP binding; experiment: Rab7 GTP binding inhibitors, potency, dose response, biochemical, wildtype, multiplex bead flow cytometry (AID 1336; call rule not given here)
[5] = biological target: Ras-related C3 botulinum toxin substrate 1 (Homo sapiens) (UniProt P63000); experiment: wildtype Rac1 GTP binding inhibitors, dose response, biochemical, multiplex bead flow cytometry (AID 1340); conditions: GST-Rac1 beads, Bodipy-FL-GTP binding; at 100 µM (top of the series) unless noted
[6] = biological target: GTPase HRas (Homo sapiens) (UniProt P01112); experiment: activated Ras mutant GTP binding inhibitors, dose response, biochemical, multiplex bead flow cytometry (AID 1341;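 active = dose-response curve with midpoint inside the tested range, moderate steepness, significant amplitude and little compound fluorescence or bead-attachment interference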;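 note: GST-tagged constitutively activated Ras mutant immobilized on beads and multiplexed with other GTPases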)

Chain of Cell division control protein 42 homolog (Homo sapiens) (P60953 whole entry, looked up): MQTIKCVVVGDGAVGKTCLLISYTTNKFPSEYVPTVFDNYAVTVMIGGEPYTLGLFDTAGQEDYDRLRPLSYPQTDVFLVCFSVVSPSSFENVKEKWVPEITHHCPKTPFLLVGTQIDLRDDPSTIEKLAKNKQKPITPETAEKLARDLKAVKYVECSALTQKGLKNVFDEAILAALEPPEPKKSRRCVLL
Chain of GTPase HRas (Homo sapiens) (P01112 whole entry, looked up): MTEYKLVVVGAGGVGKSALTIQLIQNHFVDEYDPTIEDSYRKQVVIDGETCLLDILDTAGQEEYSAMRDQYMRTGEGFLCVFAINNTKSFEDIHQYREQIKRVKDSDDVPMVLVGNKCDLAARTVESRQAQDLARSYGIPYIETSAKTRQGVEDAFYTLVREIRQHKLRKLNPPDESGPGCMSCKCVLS

COc1cc(-c2cc(=O)c3c(O)cc(O)cc3o2)ccc1O
outcome [1]: inactive
fluorescence, percent of control (lower = inhibition) [2]: 36%
GTP binding, percent of control [3]: 84.7%
outcome [4]: inactive
GTP binding signal, raw median fluorescence (lower = inhibition) (MCF (arbitrary fluorescence units)) [5]: 189
outcome [6]: inactive

N#C/C(=C(/O)COc1ccc(Br)cc1)c1nnc2n1CCCCC2
outcome [1]: inactive
fluorescence, percent of control (lower = inhibition) [2]: 29.2%
GTP binding, percent of control [3]: 79.2%
outcome [4]: inactive
GTP binding signal, raw median fluorescence (lower = inhibition) (MCF (arbitrary fluorescence units)) [5]: 262
outcome [6]: inactive

COc1cc(NS(=O)(=O)c2ccc(NC(=O)/C=C/c3cccc([N+](=O)[O-])c3)cc2)ncn1
outcome [1]: inactive
fluorescence, percent of control (lower = inhibition) [2]: 29.8%
GTP binding, percent of control [3]: 77.7%
outcome [4]: inactive
GTP binding signal, raw median fluorescence (lower = inhibition) (MCF (arbitrary fluorescence units)) [5]: 191
outcome [6]: inactive

CCN(CC)S(=O)(=O)c1cc([N+](=O)[O-])ccc1N=Nc1c(O)[nH]c2ccccc12
outcome [1]: inactive
fluorescence, percent of control (lower = inhibition) [2]: 82.9%
GTP binding, percent of control [3]: 87.4%
outcome [4]: inactive
GTP binding signal, raw median fluorescence (lower = inhibition) (MCF (arbitrary fluorescence units)) [5]: 351
outcome [6]: inactive

COc1ccc(-c2nnc(CSc3nc4ccccc4c(=O)n3C)o2)cc1OC
outcome [1]: inactive
fluorescence, percent of control (lower = inhibition) [2]: 39.2%
GTP binding, percent of control [3]: 87.3%
outcome [4]: inactive
GTP binding signal, raw median fluorescence (lower = inhibition) (MCF (arbitrary fluorescence units)) [5]: 320
outcome [6]: inactive

COc1cc(/C=N/Nc2nc(C)nc3c2cnn3-c2ccccc2)ccc1O
outcome [1]: inactive
fluorescence, percent of control (lower = inhibition) [2]: 87.1%
GTP binding, percent of control [3]: 128%
outcome [4]: inactive
GTP binding signal, raw median fluorescence (lower = inhibition) (MCF (arbitrary fluorescence units)) [5]: 241
outcome [6]: inactive

O=C(O)C1C2C=CC(C2)C1C(=O)N1CCOCC1 (stereo not drawn)
outcome [1]: inactive
fluorescence, percent of control (lower = inhibition) [2]: 53.2%
GTP binding, percent of control [3]: 66.4%
outcome [4]: inactive
GTP binding signal, raw median fluorescence (lower = inhibition) (MCF (arbitrary fluorescence units)) [5]: 216
outcome [6]: inactive

O=C(O)c1cc(Sc2ccc(F)cc2)nc2ccccc12
outcome [1]: inactive
fluorescence, percent of control (lower = inhibition) [2]: 59.8%
GTP binding, percent of control [3]: 86%
outcome [4]: inactive
GTP binding signal, raw median fluorescence (lower = inhibition) (MCF (arbitrary fluorescence units)) [5]: 30.2
outcome [6]: inactive
